{
  "source": "PubChem BioAssay (NCATS)",
  "key": {"[1]": {"target": "Cytochrome P450 3A7 (Homo sapiens) (UniProt P24462)", "sequence (P24462 whole entry, looked up)": "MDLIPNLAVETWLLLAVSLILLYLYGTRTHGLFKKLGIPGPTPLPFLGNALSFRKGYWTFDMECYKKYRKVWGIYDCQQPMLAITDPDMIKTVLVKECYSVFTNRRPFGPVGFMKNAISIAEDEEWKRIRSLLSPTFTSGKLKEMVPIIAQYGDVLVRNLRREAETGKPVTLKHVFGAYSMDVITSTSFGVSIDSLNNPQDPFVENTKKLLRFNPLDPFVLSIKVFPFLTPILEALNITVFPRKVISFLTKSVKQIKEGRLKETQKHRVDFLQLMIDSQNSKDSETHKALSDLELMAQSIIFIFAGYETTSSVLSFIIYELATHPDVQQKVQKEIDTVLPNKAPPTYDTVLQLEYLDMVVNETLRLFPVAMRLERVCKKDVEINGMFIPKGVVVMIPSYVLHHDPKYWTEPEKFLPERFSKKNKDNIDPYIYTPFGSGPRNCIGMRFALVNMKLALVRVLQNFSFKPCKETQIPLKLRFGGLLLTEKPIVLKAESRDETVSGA", "assay": "Cytochrome P450 family 3 subfamily A member 7 (CYP3A7) small molecule antagonists: luciferase biochemical qHTS assay (AID 1963596); also: nearly all actives have a fitted effect of over 40% in size", "conditions": "P450-Glo CYP3A7 enzyme luminescence, 1 h; series mostly up to 57.4 µM", "outline": "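Enzyme-substrate mix + cpd (DMSO), 10 min RT; + NADPH regen system, 1 h RT; + luciferin detection reagent, 20 min RT; luminescence read. Proluciferin substrate, P450-Glo format, 1536-well qHTS.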"}, "[2]": {"assay": "Viability qHTS for spleen associated tyrosine kinase inhibitor (SYKi) naive MV4-11 cells (AID 1963823); also: nearly all actives have a fitted effect of over 40% in size; also: potency is read from the fitted curve at half-maximal effect", "conditions": "MV4-11 AML viability, CellTiter-Glo luminescence, 72 h; series mostly up to 45 µM", "outline": "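Luminescence from CellTiter-Glo, developed 10 min at room temperature, gave viability of MV4-11 cells never exposed to SYK inhibitor. Cells (500/well) had been incubated with compounds for 72 hr under standard culture conditions.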"}, "[3]": {"assay": "Viability qHTS for spleen associated tyrosine kinase inhibitor (SYKi) drug resistant MV4-11 cells (AID 1963824); also: nearly all actives have a fitted effect of over 35% in size; also: potency is read from the fitted curve at half-maximal effect", "conditions": "SYKi-resistant MV4-11 viability, CellTiter-Glo, 72 h; series mostly up to 45 µM", "outline": "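SYK inhibitor-resistant MV4-11 AML cells, 500 per well, added to predispensed compounds and incubated 72 hr at 37 C, 5% CO2. Viability measured by CellTiter-Glo luminescence after 10 min at room temperature.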"}, "[4]": {"assay": "Quantitative highthroughput screen to assess conditional lethalithy of NOMO1 cells grown in RPMI1640 with untreated serum (RPMI+s) (AID 1963876); also: nearly all actives have a fitted effect of over 35% in size; also: potency is read from the fitted curve at half-maximal effect", "conditions": "NOMO1 AML cells in RPMI+serum, CellTiter-Glo viability, 48 h; series mostly up to 45.8 µM", "outline": "(§1)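 Each medium arm—HPLM with 10% dialyzed FBS, or RPMI1640 with 5 mM glucose and 10% untreated or dialyzed FBS—was screened against an 11-point, 3-fold compound titration for 48 h at 37 °C, with CellTiter-Glo luminescence as endpoint.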"}, "[5]": {"assay": "Quantitative highthroughput screen to assess conditional lethalithy of NOMO1 cells grown in RPMI1640 with dialyzed fetal bovine serum (RPMI+ds) (AID 1963877)", "conditions": "NOMO1 in RPMI+dialyzed FBS viability, ATP luminescence, 48 h; series mostly up to 45.8 µM", "outline": "as §1"}, "[6]": {"assay": "Quantitative highthroughput screen to assess conditional lethalithy of NOMO1 cells grown in Human Plasma-Like Medium with dialyzed fetal bovine serum (HPLM+ds) (AID 1963878)", "conditions": "NOMO1 AML cells in HPLM+ds, CellTiter-Glo viability, 48 h; series mostly up to 45.8 µM", "outline": "as §1"}, "[7]": {"assay": "Quantitative highthroughput screen to assess conditional lethalithy of P12 Ichikawa cells grown in Human Plasma-Like Medium with dialyzed fetal bovine serum (HPLM+ds) (AID 1963879)", "conditions": "ATP luminescence, 48 h; Potency: viability; series mostly up to 45.8 µM", "outline": "as §1"}, "[8]": {"assay": "Quantitative highthroughput screen to assess conditional lethalithy of P12 Ichikawa cells grown in RPMI1640 with dialyzed fetal bovine serum (RPMI+ds) (AID 1963880)", "conditions": "ATP luminescence, 48 h; Potency: P12-Ichikawa viability; series mostly up to 45.8 µM", "outline": "as §1"}, "[9]": {"assay": "Quantitative highthroughput screen to assess conditional lethalithy of P12 Ichikawa cells grown in RPMI1640 with untreated serum (RPMI+s) (AID 1963881)", "conditions": "ATP luminescence, 48 h; Potency: viability; series mostly up to 45.8 µM", "outline": "as §1"}, "[10]": {"assay": "Quantitative highthroughput screen to assess conditional lethalithy of SEM cells grown in RPMI1640 with dialyzed fetal bovine serum (RPMI+ds) (AID 1963884)", "conditions": "SEM B-ALL cells, RPMI+dialyzed FBS, CellTiter-Glo viability, 48 h; series mostly up to 45.8 µM", "outline": "as §1"}, "[11]": {"assay": "Cellular viability qHTS for adrenocortical cancer (ACC) cell line NCI-H295R (AID 1963990)", "conditions": "CellTiter-Glo ATP luminescence, 48 h; series mostly up to 46.1 µM", "outline": "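IC50 and maximal efficacy derive from four-parameter logistic modelling of titration curves, with reads scaled between DMSO-only wells (0%) and doxorubicin hydrochloride (100% inhibition). Compounds spanned up to 46 uM over 48 h.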"}, "[12]": {"assay": "Quantitative highthroughput screen to assess conditional lethalithy of SEM cells grown in Human Plasma-Like Medium with dialyzed fetal bovine serum (HPLM+ds) (AID 1963882)", "conditions": "SEM B-ALL cells in HPLM+ds, CellTiter-Glo viability, 48 h; series mostly up to 45.8 µM", "outline": "as §1"}, "[13]": {"assay": "Cellular viability qHTS for adrenocortical cancer (ACC) cell line SW-13 (AID 1963989)", "conditions": "SW-13 ACC cells viability, CellTiter-Glo, 48 h; activity (max response): hits give low values", "outline": "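Luminescent ATP read-out (CellTiter-Glo, 20 min at room temperature) measured metabolically competent SW-13 cells after 48 h compound treatment. Final concentrations spanned up to 46 uM; bortezomib served as positive control.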"}, "[14]": {"assay": "Quantitative highthroughput screen to assess conditional lethalithy of SEM cells grown in RPMI1640 with unreated serum (RPMI+s) (AID 1963883)", "conditions": "SEM B-ALL cells, CellTiter-Glo viability, 48 h; series mostly up to 45.8 µM", "outline": "as §1"}},
  "note": "“And” between values parts separate entries of the source, which are not always exact repeats. Identical values can stand only once. Results filed as inconclusive are left out. Where a call stands in place of a potency, no number is given. A number with no mark means an inactive call. The source made the active and inactive calls. Calls follow the shape of the dose curve; as a rule, active = well fitted curve in the direction sought with a large enough effect; inconclusive = small, poorly fitted or top-dose-only effect, or another doubt; inactive = no such curve, though single readings can be large; an effect the other way counts as inactive or inconclusive. For Potency in this document: potency is read from the fitted curve at half-maximal effect.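 For activity (max response) in this document: cells grown in serum-free medium with ITS supplement.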 For activity (max response) in this document: nearly all actives have a fitted effect of over 65% in size.",
  "data": [
    {"compound": "Nc1nc(Cl)nc2c1ncn2[C@H]1C[C@H](O)[C@@H](CO)O1", "values": [
      {"measurement": "Potency", "setting": "[1]", "result": "inactive"},
      {"measurement": "Potency", "setting": "[2]", "result": "93.4 nM (active)"},
      {"measurement": "Potency", "setting": "[3]", "result": "148 nM (active)"},
      {"measurement": "Potency", "setting": "[4]", "result": "209 nM (active)"},
      {"measurement": "Potency", "setting": "[5]", "result": "148 nM (active)"},
      {"measurement": "Potency", "setting": "[6]", "result": "132 nM (active)"},
      {"measurement": "Potency", "setting": "[7]", "result": "209 nM (active)"},
      {"measurement": "Potency", "setting": "[8]", "result": "235 nM (active)"},
      {"measurement": "Potency", "setting": "[9]", "result": "187 nM (active)"},
      {"measurement": "Potency", "setting": "[10]", "result": "66.2 nM (active)"},
      {"measurement": "Potency", "setting": "[11]", "result": "inactive"}
    ]},
    {"compound": "O=C1CCC(N2C(=O)c3ccccc3C2=O)C(=O)N1", "note": "(stereo unspecified)", "values": [
      {"measurement": "Potency", "setting": "[1]", "result": "inactive"},
      {"measurement": "Potency", "setting": "[2]", "result": "inactive"},
      {"measurement": "Potency", "setting": "[3]", "result": "inactive"},
      {"measurement": "Potency", "setting": "[4]", "result": "inactive"},
      {"measurement": "Potency", "setting": "[5]", "result": "inactive"},
      {"measurement": "Potency", "setting": "[6]", "result": "inactive"},
      {"measurement": "Potency", "setting": "[7]", "result": "inactive"},
      {"measurement": "Potency", "setting": "[8]", "result": "inactive"},
      {"measurement": "Potency", "setting": "[9]", "result": "inactive"},
      {"measurement": "Potency", "setting": "[12]", "result": "inactive"},
      {"measurement": "Potency", "setting": "[10]", "result": "inactive"},
      {"measurement": "activity (max response)", "setting": "[13]", "result": "13.3% and -15.2%"},
      {"measurement": "Potency", "setting": "[11]", "result": "inactive"}
    ]},
    {"compound": "Nc1cc(C(Cl)=C(Cl)Cl)c(S(N)(=O)=O)cc1S(N)(=O)=O", "values": [
      {"measurement": "Potency", "setting": "[1]", "result": "inactive"},
      {"measurement": "Potency", "setting": "[2]", "result": "inactive"},
      {"measurement": "Potency", "setting": "[3]", "result": "inactive"},
      {"measurement": "Potency", "setting": "[4]", "result": "7430 nM (active)"},
      {"measurement": "Potency", "setting": "[5]", "result": "7430 nM (active)"},
      {"measurement": "Potency", "setting": "[6]", "result": "1870 nM (active)"},
      {"measurement": "Potency", "setting": "[7]", "result": "1180 nM (active)"},
      {"measurement": "Potency", "setting": "[8]", "result": "5260 nM (active)"},
      {"measurement": "Potency", "setting": "[9]", "result": "7430 nM (active)"},
      {"measurement": "Potency", "setting": "[12]", "result": "7430 nM (active)"},
      {"measurement": "Potency", "setting": "[14]", "result": "2960 nM (active)"},
      {"measurement": "activity (max response)", "setting": "[13]", "result": "-17% and 6.7%"},
      {"measurement": "Potency", "setting": "[11]", "result": "inactive"}
    ]},
    {"compound": "COC(=O)c1ccc2c(C(=Nc3ccc(N(C)C(=O)CN4CCN(C)CC4)cc3)c3ccccc3)c(O)[nH]c2c1", "values": [
      {"measurement": "Potency", "setting": "[1]", "result": "inactive"},
      {"measurement": "Potency", "setting": "[2]", "result": "32.6 nM (active) and 37.2 nM (active)"},
      {"measurement": "Potency", "setting": "[3]", "result": "58 nM (active) and 66.1 nM (active)"},
      {"measurement": "Potency", "setting": "[4]", "result": "inactive"},
      {"measurement": "Potency", "setting": "[5]", "result": "inactive"},
      {"measurement": "Potency", "setting": "[6]", "result": "inactive"},
      {"measurement": "Potency", "setting": "[7]", "result": "inactive"},
      {"measurement": "Potency", "setting": "[8]", "result": "inactive"},
      {"measurement": "Potency", "setting": "[9]", "result": "inactive"},
      {"measurement": "Potency", "setting": "[13]", "result": "7080 nM (active)"},
      {"measurement": "Potency", "setting": "[11]", "result": "10000 nM (active)"}
    ]},
    {"compound": "Nc1ccc(S(N)(=O)=O)cc1", "values": [
      {"measurement": "Potency", "setting": "[1]", "result": "inactive"},
      {"measurement": "Potency", "setting": "[2]", "result": "inactive"},
      {"measurement": "Potency", "setting": "[3]", "result": "inactive"},
      {"measurement": "Potency", "setting": "[4]", "result": "inactive"},
      {"measurement": "Potency", "setting": "[5]", "result": "inactive"},
      {"measurement": "Potency", "setting": "[6]", "result": "inactive"},
      {"measurement": "Potency", "setting": "[7]", "result": "inactive"},
      {"measurement": "Potency", "setting": "[8]", "result": "inactive"},
      {"measurement": "Potency", "setting": "[9]", "result": "inactive"},
      {"measurement": "Potency", "setting": "[12]", "result": "inactive"},
      {"measurement": "Potency", "setting": "[14]", "result": "inactive"},
      {"measurement": "Potency", "setting": "[10]", "result": "inactive"},
      {"measurement": "Potency", "setting": "[11]", "result": "inactive"}
    ]}
  ]
}
